Measurements published in article PMC5700166.

molecular target: T1, GST-Nv-NF-kB (Ser allele) (Nematostella vectensis, UniProt A7UNT2 2-411); assay: protein-binding microarray (PBM); PBM: ~300 nM protein, 6 mM HEPES pH 7.8, 80 mM KCl, 0.5 mM EDTA, 0.5 mM EGTA, 6% glycerol, 35 ng/ul poly-dIdC, 1% milk, 1 h, room temperature; Ap Aiptasia and Nv Nematostella (sea anemones) / Co Capsaspora / Aq Amphimedon (sponge) / Dm Drosophila / Hu human; RHD is the Rel homology domain; high values mean tight binding; conditions: dsDNA, one strand shown
T1 sequence: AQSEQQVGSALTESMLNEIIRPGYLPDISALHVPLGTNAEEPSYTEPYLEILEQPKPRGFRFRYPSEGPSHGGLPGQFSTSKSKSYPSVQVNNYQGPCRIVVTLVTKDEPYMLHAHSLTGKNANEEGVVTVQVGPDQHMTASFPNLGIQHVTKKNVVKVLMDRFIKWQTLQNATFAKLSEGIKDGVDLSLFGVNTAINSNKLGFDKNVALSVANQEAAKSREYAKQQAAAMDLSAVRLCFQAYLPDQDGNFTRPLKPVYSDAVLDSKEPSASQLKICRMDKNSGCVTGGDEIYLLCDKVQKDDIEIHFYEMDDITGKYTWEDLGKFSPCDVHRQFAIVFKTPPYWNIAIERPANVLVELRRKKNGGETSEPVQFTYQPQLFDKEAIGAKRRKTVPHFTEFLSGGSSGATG

Sequence | binding signal [z-score]
CCGATTAACATCAAATATTCCCATGATGTTAATCGGGTCTTGATTCGCTTGACGCTGCTG | 4.14
CCGATTAACATCAGGGAATCTCATGATGTTAATCGGGTCTTGATTCGCTTGACGCTGCTG | 3.31
CCGATTAACATCAAAATTCCCGGTGATGTTAATCGGGTCTTGATTCGCTTGACGCTGCTG | 6.06
CCGATTAACATCAATATTTACCCTGATGTTAATCGGGTCTTGATTCGCTTGACGCTGCTG | 5.12
CCGATTAACATCAGGGCAGTACCTGATGTTAATCGGGTCTTGATTCGCTTGACGCTGCTG | 2.24
CCGATTAACATCAAACTCTCCCCTGATGTTAATCGGGTCTTGATTCGCTTGACGCTGCTG | 4.93
CCGATTAACATCACCGGAATTCCTGATGTTAATCGGGTCTTGATTCGCTTGACGCTGCTG | 1.56
CCGATTAACATCAGATTCTCCCCTGATGTTAATCGGGTCTTGATTCGCTTGACGCTGCTG | 6.01
CCGATTAACATCAGGAATATACCTGATGTTAATCGGGTCTTGATTCGCTTGACGCTGCTG | 1.48
CCGATTAACATCAGGGATTACCATGATGTTAATCGGGTCTTGATTCGCTTGACGCTGCTG | 2.16
CCGATTAACATCAGGGGGGGTACTGATGTTAATCGGGTCTTGATTCGCTTGACGCTGCTG | 4.19
CCGATTAACATCACACATTTCCCTGATGTTAATCGGGTCTTGATTCGCTTGACGCTGCTG | 4.87
CCGATTAACATCAGGTAATTCCATGATGTTAATCGGGTCTTGATTCGCTTGACGCTGCTG | 3.72
CCGATTAACATCAGGGCGTCCCCTGATGTTAATCGGGTCTTGATTCGCTTGACGCTGCTG | 4.47
CCGATTAACATCAGGGATCCCCATGATGTTAATCGGGTCTTGATTCGCTTGACGCTGCTG | 5.06
CCGATTAACATCACCCCTCCCCATGATGTTAATCGGGTCTTGATTCGCTTGACGCTGCTG | 3.22
CCGATTAACATCAAACAACCCCCTGATGTTAATCGGGTCTTGATTCGCTTGACGCTGCTG | 4.83
CCGATTAACATCAGTCCCGCACTTGATGTTAATCGGGTCTTGATTCGCTTGACGCTGCTG | 1.03
CCGATTAACATCAGGGGCACCCCTGATGTTAATCGGGTCTTGATTCGCTTGACGCTGCTG | 2.72
CCGATTAACATCAAATTCCCAGATGATGTTAATCGGGTCTTGATTCGCTTGACGCTGCTG | 3.83

Sequence | binding signal [z-score]
CCGATTAACATCAGGACGTTCCCTGATGTTAATCGGGTCTTGATTCGCTTGACGCTGCTG | 1.14
CCGATTAACATCAGAGAAGTCCCTGATGTTAATCGGGTCTTGATTCGCTTGACGCTGCTG | 5.95
CCGATTAACATCAGGAATACCCCTGATGTTAATCGGGTCTTGATTCGCTTGACGCTGCTG | 4.15
CCGATTAACATCAAGGGATCCCCTGATGTTAATCGGGTCTTGATTCGCTTGACGCTGCTG | 6.37
CCGATTAACATCAGGGGTTTCACTGATGTTAATCGGGTCTTGATTCGCTTGACGCTGCTG | 2.32
CCGATTAACATCAAAAAACCGTTTGATGTTAATCGGGTCTTGATTCGCTTGACGCTGCTG | 2.22
CCGATTAACATCAGGGGCGGGAATGATGTTAATCGGGTCTTGATTCGCTTGACGCTGCTG | 3.18
CCGATTAACATCAGGAATTACCATGATGTTAATCGGGTCTTGATTCGCTTGACGCTGCTG | 2.03
CCGATTAACATCACAAATTCCCATGATGTTAATCGGGTCTTGATTCGCTTGACGCTGCTG | 4.59
CCGATTAACATCAAGGAAAAACCTGATGTTAATCGGGTCTTGATTCGCTTGACGCTGCTG | 1.47
CCGATTAACATCAGGATCTTCCCTGATGTTAATCGGGTCTTGATTCGCTTGACGCTGCTG | 1.87
CCGATTAACATCAATGGGAATTCTGATGTTAATCGGGTCTTGATTCGCTTGACGCTGCTG | 4.57
CCGATTAACATCAGGGAAAGGTATGATGTTAATCGGGTCTTGATTCGCTTGACGCTGCTG | 3.34
CCGATTAACATCAGGTATTTTTATGATGTTAATCGGGTCTTGATTCGCTTGACGCTGCTG | 3.43
CCGATTAACATCAGGGTTTTCCATGATGTTAATCGGGTCTTGATTCGCTTGACGCTGCTG | 1.68
CCGATTAACATCACCAGTTTCCCTGATGTTAATCGGGTCTTGATTCGCTTGACGCTGCTG | 4.89
CCGATTAACATCAGATATTTCCCTGATGTTAATCGGGTCTTGATTCGCTTGACGCTGCTG | 5.36
CCGATTAACATCAAAATTCCCATTGATGTTAATCGGGTCTTGATTCGCTTGACGCTGCTG | 5.71
CCGATTAACATCACGTAAACCCCTGATGTTAATCGGGTCTTGATTCGCTTGACGCTGCTG | 2.13
